# Test results: PubChem BioAssay (EPA / NIEHS)
# Records with an inconclusive call do not appear. Activity calls are given as the source filed them. The calls were made as follows: active = hit-call score of the fitted dose curve at least 0.9, where 1 is the maximum; inconclusive = response in the unintended direction; inactive = score below 0.9.
# Biological target: Retinoic acid receptor RXR-alpha (Homo sapiens) (UniProt P19793)
# Experiment: OT_NURR1_NURR1RXRa_1440: Odyssey Thera (OT) 24-hour HEK293T Protein Complementation Assay for Nurr1/retinoid X receptor (RXR) (AID 2283386)
# Experimental: OT_NURR1_NURR1RXRa_1440 is a cell-based assay that uses HEK293T, a human kidney cell line, with measurements taken at 24 hours after chemical dosing in a 384-well plate.OT_NURR1_NURR1RXRa_1440 is one of one assay component(s) measured or calculated from the OT_NURR1_NURR1RXRa_1440 assay. It is designed to make measurements of protein fragment complementation, a form of binding reporter, as detected with fluorescence intensity signals by Protein-fragment Complementation technology.Data from the assay component OT_NURR1_NURR1RXRa_1440 was analyzed into 1 assay endpoint. This assay endpoint, OT_NURR1_NURR1RXRa_1440, was analyzed in the positive analysis fitting direction relative to DMSO as the negative control and baseline of activity. Using a type of binding reporter, measures of receptor for gain-of-signal activity can be used to understand the binding at the pathway-level as they relate to the gene RXRA. Furthermore, this assay endpoint can be referred to as a primary readout, because the performed assay has only produced 1 assay endpoint. To generalize the intended target to other relatable targets, this assay endpoint is annotated to the nuclear receptor intended target family, where the subfamily is non-steroidal.
# Protein-fragment complementation assay, or PCA, is a method for the identification and quantification of protein-protein interactions. In the PCA, the proteins of interest ("bait" and "prey") are each covalently linked to fragments of a third protein (e.g. DHFR, which acts as a "reporter"). Interaction between the bait and the prey proteins brings the fragments of the reporter protein in close proximity to allow them to form a functional reporter protein whose activity can be measured.
# Retinoic acid receptor RXR-alpha (Homo sapiens), sequence (P19793 whole entry, looked up): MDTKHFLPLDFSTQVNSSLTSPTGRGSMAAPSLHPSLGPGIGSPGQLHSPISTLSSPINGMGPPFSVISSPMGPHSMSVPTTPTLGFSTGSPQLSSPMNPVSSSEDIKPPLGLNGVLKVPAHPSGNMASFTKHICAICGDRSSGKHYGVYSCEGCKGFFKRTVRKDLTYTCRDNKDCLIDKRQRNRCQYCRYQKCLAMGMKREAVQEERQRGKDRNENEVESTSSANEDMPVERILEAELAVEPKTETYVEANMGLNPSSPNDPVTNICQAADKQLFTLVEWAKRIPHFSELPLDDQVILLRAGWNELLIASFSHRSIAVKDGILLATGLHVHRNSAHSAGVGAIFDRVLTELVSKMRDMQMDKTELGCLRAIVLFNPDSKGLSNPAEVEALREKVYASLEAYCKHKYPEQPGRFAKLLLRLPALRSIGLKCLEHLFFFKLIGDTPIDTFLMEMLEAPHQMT
Structure (SMILES),outcome,AC50
O=C(Nc1ccc2c(O)c(N=Nc3ccc(N=Nc4ccc(S(=O)(=O)O)cc4)cc3)c(S(=O)(=O)O)cc2c1)c1ccccc1,inactive,–
OCC#CCO,inactive,–
CCCCCC(=O)CC,inactive,–
Nc1ccccc1[N+](=O)[O-],inactive,–
CC(C)CCOC(=O)c1ccccc1,inactive,–
CCCCCCCCCCCCCC(=O)OCC(O)CO (stereo not given),inactive,–
CCCCC(CC)COC(C)=O (stereo not given),inactive,–
CCCC(C)=O,inactive,–
CC(C)c1ccccc1O,inactive,–
OCC(O)c1ccccc1 (stereo not given),inactive,–
C1=CC2C3C=CC(C3)C2C1 (stereo not given),inactive,–
CCOc1ccc(N=Nc2ccc(C=Cc3ccc(N=Nc4ccc(OCC)cc4)cc3S(=O)(=O)O)c(S(=O)(=O)O)c2)cc1,inactive,–
CN1CCOCC1,inactive,–
CCOc1ccccc1O,inactive,–
CCCCCC(C)=O,inactive,–
COS(=O)(=O)O,inactive,–
CCNCCO,inactive,–
CC1CCC(C(C)C)C(O)C1 (stereo not given),inactive,–
ON=C1CCCCC1,inactive,–
CCCCCCCCSCCO,inactive,–

Structure (SMILES),outcome,AC50
CC(C)NCC(O)COc1ccc(CC(N)=O)cc1 (stereo not given),inactive,–
CC(C)CCCCCCc1ccc(OCCOCCO)cc1,inactive,–
C=C1CC[C@H](O)C/C1=C/C=C1\CCC[C@]2(C)[C@@H]([C@H](C)/C=C/[C@H](C)C(C)C)CC[C@@H]12,inactive,–
CC(C=O)Cc1ccc(C(C)(C)C)cc1 (stereo not given),inactive,–
Cc1ccc(S(=O)(=O)Oc2ccc(N=Nc3ccc(-c4ccc(N=Nc5c(O)ccc6cc(S(=O)(=O)O)cc(S(=O)(=O)O)c56)c(C)c4)cc3C)cc2)cc1,inactive,–
O=CCc1ccccc1,inactive,–
CC(C)Nc1nc(N)nc(Cl)n1,inactive,–
C=Cc1ccc(C)cc1,inactive,–
CCCCCCC(CO)CCCC (stereo not given),inactive,–
O=[N+]([O-])c1ccc(O)cc1C(F)(F)F,–,86.8 µM (active)
CCCCCCC(=O)c1ccccc1,inactive,–
CCOC(=O)C1OC1c1ccccc1 (stereo not given),inactive,–
O=C(CC(=O)c1ccccc1)c1ccccc1,–,81.5 µM (active)
CCCOCCO,inactive,–
COCCOCCOCCO,inactive,–
O=c1c(O)c(-c2ccc(O)cc2)oc2cc(O)cc(O)c12,inactive,–
CCOC(=O)[C@@H](C)Oc1ccc(Oc2nc3ccc(Cl)cc3o2)cc1,inactive,–
CCCCC1CCC(O)CC1 (stereo not given),inactive,–
COC(=O)c1ccc(C)cc1C1=NC(C)(C(C)C)C(=O)N1 (stereo not given) (tested in a mixture with another compound),inactive,–
O=P(O)(O)O,inactive,–
